High-throughput results (PubChem BioAssay)
Vaccinia Venus = inhibitors of vaccinia virus (Venus reporter) | Vaccinia virus Venus reporter expression, fluorescence | Potency, µM (titrated, usually from 36.5 µM), without a hit: at the top dose activity change, negative = inhibition, usual class: inhibitors | hit rate 0.46% among 330,000; calls by dose curve; tested in A549 cells; note: nearly all actives have a fitted effect of over 30% in size
Pf growth 96h = P. falciparum growth inhibition at 96 hour, primary screen for plastid delayed-death inhibitors. P. falciparum luciferase reporter growth, 96 h. Potency, µM (top dose mostly 28.7 µM), without a hit: top-dose activity change, negative = inhibition, usual class: inhibitors. hit rate 6.9% among 320,000
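96 h incubation, 37 C, 5% CO2, of luciferase-reporter P. falciparum-infected RBCs (2% hematocrit, 0.05% parasitemia final) with test compounds; endpoint luminescence.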
Vaccinia mCherry = vaccinia inhibition (mCherry reporter); AID 720579; Potency, µM (highest dose often 36.5 µM), inactives show at the highest dose activity change, negative = inhibition, most hits filed as inhibitors; Vaccinia virus mCherry reporter infection, fluorescence; hit rate 0.63% among 310,000; calls by dose curve; tested in A549 cells; note: nearly all actives have a fitted effect of over 35% in size
Pf growth 48h = inhibits P. falciparum growth in the first generation, 48 h | AID 504832 | hit rate 5.9% among 310,000 | P. falciparum luciferase growth in erythrocytes, 48 h | Potency, µM (series often up to 28.7 µM), without a hit: at the highest dose activity change, negative = inhibition, hits mostly inhibitors
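Luciferase-expressing parasites in RBCs, 2% Hct / 0.1% parasitemia final; RPMI 1640 + 0.5% Albumax; 37 C, 5% CO2, one generation; luminescence read-out, lower signal = inhibition.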
AMA1 RON2 block = disrupts binding of P. falciparum AMA1 to RON2. AID 720542. AlphaScreen AMA1-biotinylated RON2 peptide binding. Potency, µM (doses to about 58.2 µM), for inactives: at the top dose activity change, negative = inhibition, usual class: inhibitors. hit rate 0.2% among 360,000;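 note: 0% = vehicle wells and -100% = peptide control; nearly all actives have a fitted effect of over 45% in size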
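AMA1 (3D7) with his tag at 25 nM final met compounds first, then biotinylated RON2 peptide at 25 nM; detection used donor plus acceptor beads, 10 µg/mL apiece, read by AlphaScreen after 30 min at room temperature.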
The depositor's hits bear a star; i = inactive; ? = inconclusive; . = not tested or not shown; [ ] = remark or other dose. Shown are actives, neighbours in structure and some others; about 8.7% of the full set was active somewhere. Unless noted, calls come from the whole dose curve; as a rule, active = well fitted curve in the direction sought with a large enough effect; inconclusive = small, poorly fitted or top-dose-only effect, or another doubt; inactive = no such curve, though single readings can be large; an effect the other way counts as inactive or inconclusive. Unless noted, % is set by controls: 0 for no effect and ±100 for the full control effect; potency is the fitted concentration of half-maximal effect.

SMILES	Vaccinia Venus	Pf growth 96h	Vaccinia mCherry	Pf growth 48h	AMA1 RON2 block
Cc1ccnc(NS(=O)(=O)c2ccc(NC(=O)C3CCCCC3C(=O)O)cc2)n1 (stereo not given)	-5%	2.9µM*	.	27%	43%
Cn1c(CN2CCCC2)nc2cc(NS(=O)(=O)c3ccccc3)ccc21	-12%	0%	i	-6%	12%
CC(C)NC(=O)CCCOc1ccc(Cl)cc1Cl	-9%	10µM*	-14%	.	-1%
COc1ccc(-c2cc(C(=O)Nc3c(C)nn(Cc4ccccc4)c3C)no2)cc1	.	4.7µM*	.	.	-1%
CCOc1ccc(CNC(=O)CCS(=O)(=O)Cc2ccccc2C)cc1OC	.	9.3µM*	.	?	0%
CC1CCc2c(sc3nc(-c4cc5cc(Br)ccc5oc4=O)[nH]c(=O)c23)C1 (stereo not given)	-9%	.	-13%	.	.
C=CCn1c(C)cc(C(=O)CSc2nnc(-c3cccc(S(=O)(=O)N(CC)CC)c3)o2)c1C	-23%	?	?	10µM*	-28%
COC(=O)Cc1cn(-c2ncc(C(F)(F)F)cc2Cl)c2ccccc12	5%	?	.	.	22%
CCc1cccc(NC(=O)C(CC(C)C)NS(=O)(=O)c2ccc3c(c2)oc(=O)n3C)c1 (stereo not given)	-9%	.	-12%	.	.
Cc1nc(C)c(C(=O)N2CCCC(C(=O)c3ccc4ccccc4c3)C2)s1 (stereo not given)	.	?	.	7%	-11%
COc1ccc(-n2ncc(C(=O)N3CCN(Cc4ccccc4)CC3)c2C2CCN(C(=O)OC(C)(C)C)CC2)cc1	-23%	.	-17%	.	.
CCOC(=O)c1c(NC(=O)C(F)(OC)C(F)(F)F)sc2c1CCN(C)C2 (stereo not given)	-18%	10µM*	.	?	95%
CN(C)C/C=C(/c1ccc(Br)cc1)c1cccnc1	-19%	15µM*	-27%	12µM*	11%
CCCC(=O)Oc1ccc(N(C(=O)CCC)S(=O)(=O)c2cccc([N+](=O)[O-])c2)cc1	-6%	4.7µM*	-2%	-9%	-8%
COc1ccc2cc3cc(C(=O)NCc4ccccn4)oc3nc2c1	-4%	0%	-9%	6.6µM*	28%
Cc1ccc(N2CC(NC(=O)c3cccs3)CC2=O)cc1 (stereo not given)	-4%[7.34 µM]	.	-1%[7.34 µM]	.	.
O=C(NCc1nnc2n1CCN(Cc1cc(F)cc(F)c1)CC2)c1cccc(F)c1	-26%	.	?	.	.
COc1ccccc1N1CCN(Cc2cc3c(cc2Br)OCCO3)CC1	8%	-44%	-3%	?	?
CCn1cc(C(=O)NCCCO)c(=O)c2cc(F)c(N3CCN(C)CC3)cc21	.	?	.	5%	5%
CC(C)(C)C(=O)N1CCN(c2ccnc3cc(Cl)ccc23)CC1	.	11%	.	?	0%
CCCc1ccc2oc(C(=O)N(Cc3ccncc3)CC3CCCO3)c(C)c2c1 (stereo not given)	-9%	18%	i	9.3µM*	-4%
C#CCn1cc(/C=N/Nc2nc3ccccc3[nH]2)c2ccccc21	?	7%	?	?	-29%
CCN1C(=O)c2ccccc2S(=O)c2ccc(C(=O)NCc3ccc(Cl)cc3)cc21 (stereo not given)	-4%[7.34 µM]	.	2%[7.34 µM]	.	.
COc1ccc(C(CC(=O)NCc2ccc(Cl)cc2)N2Cc3ccccc3C2=O)cc1OC (stereo not given)	-16%	.	-2%	.	.
COc1ccc(Nc2cc(O)c3ncccc3c2)cc1	.	0.41µM*	.	0.47µM*	.
SMILES	Vaccinia Venus	Pf growth 96h	Vaccinia mCherry	Pf growth 48h	AMA1 RON2 block
Cc1ccc(OCCCCNC(C)(C)C)c([N+](=O)[O-])c1	-9%	3.7µM*	-13%	?	?
COc1cc(-c2cc(C)c3cccc(OC)c3n2)cc2c1OCCN(C(=O)CCn1nc(C)cc1C)C2	-10%	.	-20%	.	.
COC(=O)c1ccc2c(c1)C(C)(C)C(/C=C/c1ccc(OC)c(OC)c1OC)=[N+]2C	87%	2.3µM*	-16%[1.46 µM]	2.3µM*	-5%
COC(=O)c1c(-c2ccc(Cl)cc2)noc1N1CCN(c2ccc(F)cc2)CC1	-12%	.	-2%	.	.
O=C(Nc1ccc(F)cc1)Nc1ccc(S(=O)(=O)N2CCCC2)cc1	.	7.4µM*	.	13µM*	-3%
CCOc1ccc(N=C2NN=C(c3cc(C)n(CC4CCCO4)c3C)CS2)cc1 (stereo not given)	-9%	2.1µM*	-14%	?	8%
N#C/C(=C\c1ccc(Cl)cc1)C(=O)NCC1CCCO1 (stereo not given)	-4%	.	-6%	.	.
O=C(Nc1ccc(Cl)cc1)OCCN1CCOCC1	0%	.	i	.	-5%
COc1ccc(CNc2ncnc3cc(OC)c(OC)cc23)cc1	-13%	2.1µM*	-22%	4.1µM*	-3%
COc1cc(OC)c(/C=C/c2nccc3ccccc23)c(OC)c1	-21%	.	-26%	.	.
COC(=O)C1C(=O)C2=C(CC1C)Nc1ccccc1NC2c1cccs1 (stereo not given)	1%	?	-14%	22%	2%
CCNCC(=O)N1c2ccccc2CCc2ccc(NC(=O)OC(C)C)cc21	-23%	-33%	-12%	12µM*	52%
CC(=O)c1cccc(NC(=O)c2ccc3c(c2)N(Cc2ccc(C)cc2)CCS3)c1	-1%	.	-7%	.	.
OC(CNc1nc2ccccc2s1)c1ccccc1 (stereo not given)	-11%	-29%	-6%	13µM*	15%
CC1Cc2ccccc2N1C(=O)c1ccc(Br)o1 (stereo not given)	.	.	.	.	-11%
CCc1noc(C)c1C(=O)N1CCCC(C(=O)c2cc(F)ccc2OC)C1 (stereo not given)	.	12µM*	.	8%	7%
Cn1c(=O)c2sccc2n2c(CCC(=O)N3CCN(c4cccc(Cl)c4)CC3)nnc12	-2%	.	-6%	.	.
CC(C)NCC(O)COc1cccc2[nH]ccc12 (stereo not given)	0%	0.85µM*	-8%	-3%	.
COc1cc([N+](=O)[O-])ccc1N	2%	9.3µM*	i	11%	-13%
Cc1cccc(CSc2ccc3nnc(CCNS(=O)(=O)c4ccccc4)n3n2)c1	-16%	.	-14%	.	.
Cc1ccccc1Cn1nc(C)c(NC(=O)c2noc3c2CCc2ccccc2-3)c1C	?	1.2µM*	?	?	-6%
CCN(CC)c1ccc(N=Cc2ccc([N+](=O)[O-])o2)cc1	?	2.9µM*	?	1.7µM*	?
CCCCN(CC)c1nc(N)c(C#N)c(CC#N)c1C#N	.	3.3µM*	.	.	6%
COc1ccccc1NC(=O)C(C)OC(=O)CC1CCCCC1 (stereo not given)	.	?	.	13µM*	-2%
